Source: PubChem BioAssay (Tox21)
Several values for one entry are separate records, joined by “and”; a condition that tells them apart may be missing. Equal values may be shown once. Records with an inconclusive call do not appear. Some compounds were tested as several samples or in several runs, with calls that do not always agree. Activity calls are given as the source filed them. Unless noted, the call rests on the fitted dose curve; in most records, active means well fitted curve in the direction sought with a large enough effect in the repeat runs; inconclusive means weak or mixed curves; inactive means no such curve, though single readings can be large; an effect the other way counts as inactive or inconclusive.

How the values were obtained:
[1] = molecular target: Thyrotropin receptor (Homo sapiens) (UniProt P16473); experiment: qHTS assay to identify small molecule antagonists of the thyroid stimulating hormone receptor (TSHR) signaling pathway (AID 1259385; calls by dose curve; further: nearly all actives have a fitted effect of over 20% in size)
Thyrotropin receptor (Homo sapiens), sequence (P16473 whole entry, looked up): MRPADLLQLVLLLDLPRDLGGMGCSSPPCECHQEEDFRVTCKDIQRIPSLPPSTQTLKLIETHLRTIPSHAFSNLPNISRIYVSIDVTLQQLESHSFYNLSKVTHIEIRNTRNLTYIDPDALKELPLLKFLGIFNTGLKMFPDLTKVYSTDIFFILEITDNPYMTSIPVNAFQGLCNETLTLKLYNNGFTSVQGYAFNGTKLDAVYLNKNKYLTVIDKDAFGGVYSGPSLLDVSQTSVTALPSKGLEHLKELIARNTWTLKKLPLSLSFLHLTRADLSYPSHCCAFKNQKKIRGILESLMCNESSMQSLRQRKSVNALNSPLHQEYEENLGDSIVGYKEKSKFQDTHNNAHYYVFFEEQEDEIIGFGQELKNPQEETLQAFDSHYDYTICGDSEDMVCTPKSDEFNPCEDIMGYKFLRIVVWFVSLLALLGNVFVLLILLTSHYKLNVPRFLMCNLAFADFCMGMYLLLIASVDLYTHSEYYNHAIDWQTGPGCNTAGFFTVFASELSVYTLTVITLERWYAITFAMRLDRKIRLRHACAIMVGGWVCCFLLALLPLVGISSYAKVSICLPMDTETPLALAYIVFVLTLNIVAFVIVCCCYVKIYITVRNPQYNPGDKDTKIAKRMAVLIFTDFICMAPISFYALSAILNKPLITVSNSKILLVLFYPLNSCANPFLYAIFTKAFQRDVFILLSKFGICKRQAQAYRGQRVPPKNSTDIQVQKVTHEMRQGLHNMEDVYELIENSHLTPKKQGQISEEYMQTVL
In short: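 TSHR-HEK293 cells (800/well) plated 18 h, then compounds with Ro20-1724 and TSH at 1.5 ng/mL final, 30 min at room temperature. cAMP quantified by HTRF (cAMP-d2/anti-cAMP-cryptate, 1 h); 15 concentrations in triplicate.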

[2] = qHTS assay to identify small molecule agonists of the estrogen receptor alpha (ER-alpha) signaling pathway in the presence of an antagonist - cell viability counter screen (AID 1259386);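 further: cells exposed to compounds for 22 h at 37 °C before the viability read; nearly all actives have a fitted effect of over 30% in size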; further: potency means the concentration at half of the fitted maximal effect
In short: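 In this counter screen, compound effects on VM7Luc4E2 viability were tested in the presence of the antagonist ICI-182,780 at 10.0nM final. Compounds were dosed at 15 concentrations, exposure lasted 22hr, and the CellTiter-Fluor signal was read.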

[3] = molecular target: Progesterone receptor (Homo sapiens) (UniProt P06401); experiment: qHTS assay to identify small molecule agonists of the progesterone receptor (PR) signaling pathway (AID 1346784; calls by dose curve; further: nearly all actives have a fitted effect of over 30% in size)
Progesterone receptor (Homo sapiens), sequence (P06401 whole entry, looked up): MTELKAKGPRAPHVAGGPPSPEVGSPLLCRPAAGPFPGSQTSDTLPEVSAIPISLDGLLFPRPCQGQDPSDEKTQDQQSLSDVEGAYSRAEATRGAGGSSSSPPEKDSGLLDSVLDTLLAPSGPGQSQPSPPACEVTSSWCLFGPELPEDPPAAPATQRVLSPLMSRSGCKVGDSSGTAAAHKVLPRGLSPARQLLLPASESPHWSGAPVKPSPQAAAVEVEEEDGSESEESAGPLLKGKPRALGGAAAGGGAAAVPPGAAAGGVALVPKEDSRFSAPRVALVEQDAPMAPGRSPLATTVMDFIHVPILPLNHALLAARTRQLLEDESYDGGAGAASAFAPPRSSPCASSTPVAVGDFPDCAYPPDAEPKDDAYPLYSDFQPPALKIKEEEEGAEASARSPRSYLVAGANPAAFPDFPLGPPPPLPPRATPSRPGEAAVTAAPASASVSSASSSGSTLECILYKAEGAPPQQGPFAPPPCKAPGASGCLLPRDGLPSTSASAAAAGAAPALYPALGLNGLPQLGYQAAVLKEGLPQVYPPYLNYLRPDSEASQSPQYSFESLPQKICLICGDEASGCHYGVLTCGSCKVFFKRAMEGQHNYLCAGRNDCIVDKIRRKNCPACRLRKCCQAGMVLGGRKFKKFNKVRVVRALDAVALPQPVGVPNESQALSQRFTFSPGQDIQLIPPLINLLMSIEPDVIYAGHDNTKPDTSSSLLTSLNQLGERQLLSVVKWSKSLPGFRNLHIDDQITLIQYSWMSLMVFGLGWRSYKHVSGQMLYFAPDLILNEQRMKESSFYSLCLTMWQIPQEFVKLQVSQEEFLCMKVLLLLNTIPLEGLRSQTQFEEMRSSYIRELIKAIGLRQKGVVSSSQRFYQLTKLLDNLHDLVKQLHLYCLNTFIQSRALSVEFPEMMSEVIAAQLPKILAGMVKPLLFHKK
In short: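 Using charcoal-stripped serum (2%) to limit endogenous steroids, PR-UAS-bla HEK 293T cells received compounds for 16 hr at 37C after 6 hr plating; beta-lactamase FRET fluorescence was recorded following 2 hr substrate loading at room temperature.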

[4] = molecular target: Progesterone receptor (Homo sapiens) (UniProt P06401); experiment: qHTS assay to identify small molecule antagonists of the progesterone receptor (PR) signaling pathway (AID 1346795; active means well fitted inhibition curve with a large enough effect in the signal ratio in the repeat runs, not every such curve was filed as active; the % refers to the signal ratio; further: potency means the concentration at half of the fitted maximal effect)
In short: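 Inhibition of R5020-induced (1 nM final) beta-lactamase reporter signal in PR-UAS-bla HEK293T cells was scored by FRET fluorescence after overnight (16 hr) compound treatment.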

[5] = qHTS assay to identify small molecule antagonists of the progesterone receptor (PR) signaling pathway - cell viability counter screen (AID 1346798); further: series mostly up to about 92 µM; nearly all actives have a fitted effect of over 50% in size
In short: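 ATP content as viability readout: CellTiter-Glo luminescence, 30 min room temperature, in PR-UAS-bla HEK293T cells after 16 hr compound/R5020 treatment at 37C and 5% CO2.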

[6] = qHTS assay to identify small molecule agonists of the progesterone receptor (PR) signaling pathway - cell viability counter screen (AID 1346799; calls by dose curve; further: nearly all actives have a fitted effect of over 45% in size)
In short: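 Cytotoxicity in PR-bla HEK293T cells: 16 h compound, 37C; CellTiter-Glo added post-FRET read; luminescence after 30 min RT.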

[7] = qHTS assay to identify small molecule antagonists of the TGF-beta/Smad signaling pathway - cell viability counter screen (AID 1346824); further: nearly all actives have a fitted effect of over 50% in size
In short: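 SBE-bla HEK 293T cells, incubated overnight, then compound plus 0.25 ng/mL TGF-beta1 (stock added) for 5 hr at 37 C. Viability was read in the same wells by CellTiter-Glo luminescence after 30 min at room temperature.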

[8] = qHTS assay to identify small molecule agonists of the TGF-beta/Smad signaling pathway - cell viability counter screen (AID 1346829); further: top concentration of the series differs between compounds; nearly all actives have a fitted effect of over 45% in size
In short: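 Luminescence from CellTiter-Glo, read after a 30 min room-temperature incubation, gives cell viability of SBE-bla HEK 293T cells treated 5 hr with compounds at 37 C.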

[9] = qHTS assay to identify small molecule agonists of the TGF-beta/Smad signaling pathway (AID 1346859; active means well fitted activation curve with a large enough effect in the signal ratio in the repeat runs, not every such curve was filed as active; the % refers to the signal ratio; further: series mostly up to about 77 µM)
In short: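 Stable Smad binding element-beta-lactamase HEK 293T cells; 5 hr compound exposure at 37 C under 5% CO2; 2 hr room-temperature substrate step; fluorescence excited at 405 nm, collected at 460 nm and 530 nm.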

[10] = molecular target: Thyrotropin-releasing hormone receptor (Homo sapiens) (UniProt P34981); experiment: qHTS assay to identify small molecule antagonists of the thyrotropin-releasing hormone receptor (TRHR) signaling pathway (AID 1346877; active means well fitted inhibition curve with a large enough effect in the repeat runs, not every such curve was filed as active; further: series mostly up to about 51 µM)
Thyrotropin-releasing hormone receptor (Homo sapiens), sequence (P34981 whole entry, looked up): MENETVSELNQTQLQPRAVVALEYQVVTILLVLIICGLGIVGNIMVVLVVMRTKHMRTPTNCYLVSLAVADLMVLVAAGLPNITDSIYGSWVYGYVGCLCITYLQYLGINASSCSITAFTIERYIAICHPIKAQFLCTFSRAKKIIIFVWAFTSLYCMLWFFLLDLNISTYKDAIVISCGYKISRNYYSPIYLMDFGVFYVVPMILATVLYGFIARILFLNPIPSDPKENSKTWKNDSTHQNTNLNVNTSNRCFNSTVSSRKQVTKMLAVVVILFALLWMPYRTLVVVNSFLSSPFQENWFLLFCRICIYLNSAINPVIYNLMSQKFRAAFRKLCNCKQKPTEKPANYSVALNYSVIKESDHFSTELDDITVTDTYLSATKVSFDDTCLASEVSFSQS
In short: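 Kinetic fluorescence (3 min, 1 s resolution) following stimulation with TRH at 1 nM final; HEK293 cells bearing human TRHR; 5 min compound preincubation at RT; concentration-response over 15 points, triplicates.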

Measured: Potency

CCCCCCCCCCCCCC(=O)OC(C)C
not listed: [9] | [10]
inactive: all other assays above

CC(O)COc1ccccc1 (configuration not stated)
not listed: [10]
inactive: all other assays above

Cc1c(N(C)C)c(=O)n(-c2ccccc2)n1C
not listed: [9] | [10]
inactive: all other assays above

O=C(OCc1ccccc1)c1ccccc1
not listed: [9] | [10]
inactive: all other assays above

COc1ccccc1NC(=O)CC(C)=O
inactive: all assays above

CC(=O)Oc1ccccc1C(=O)O
not listed: [10]
inactive: all other assays above

Cc1ccc(O)c(-n2nc3ccccc3n2)c1
active: [4] 48.6 µM
not listed: [9] | [10]
inactive: all other assays above

CCCCCCCC(=O)OCC(O)CO (configuration not stated)
inactive: all assays above

C=CCOC(=O)CC(C)C
inactive: all assays above

CCCCC/C(C=O)=C\c1ccccc1
not listed: [10]
inactive: all other assays above

CN(C)C=O
inactive: all assays above

C=C(C)OC(C)=O
inactive: all assays above

O=C1CCCCCN1
not listed: [10]
inactive: all other assays above

O=C(O)CN(CC(=O)O)CC(=O)O
inactive: all assays above

CCOCCO
inactive: all assays above

COC(=O)c1ccc(O)cc1
inactive: all assays above

CCc1cc(C(N)=S)ccn1
inactive: all assays above

CN/C(=C\[N+](=O)[O-])NCCSCc1ccc(CN(C)C)o1
inactive: all assays above

CC(=O)CCC(C)C
inactive: all assays above

CCCCCCCCCCCCCCCCCC(=O)OCC(O)CO (configuration not stated)
inactive: all assays above

OC[C@@H](O)[C@@H](O)[C@H](O)[C@H](O)CO
not listed: [9] | [10]
inactive: all other assays above

Oc1cccc(O)c1
not listed: [9] | [10]
inactive: all other assays above

CCCCOC(=O)CCCCCCCCC(=O)OCCCC
not listed: [9] | [10]
inactive: all other assays above

O=[N+]([O-])c1ccc(O)cc1
active: [2] 56.6 µM and 43.3 µM and 48.6 µM
not listed: [9] | [10]
inactive: all other assays above

c1ccc2[nH]c(-c3cscn3)nc2c1
inactive: all assays above

CC(C)=CCC/C(C)=C/CO
not listed: [10]
inactive: all other assays above

CCCCNC(=O)NS(=O)(=O)c1ccc(N)cc1
inactive: all assays above

N[C@@H](Cc1c[nH]c2ccc(O)cc12)C(=O)O
inactive: all assays above

NC(=O)N/N=C/c1ccc([N+](=O)[O-])o1
inactive and 61.1 µM (active): [2]
inactive: all other assays above

C=CC(=O)NC(C)(C)CS(=O)(=O)O
not listed: [10]
inactive: all other assays above

CCN(CC)CCOC(=O)c1ccc(N)cc1
inactive: all assays above

OCCCc1ccccc1
not listed: [9]
inactive: all other assays above

CC(=O)OC/C=C(C)/C=C/C=C(C)/C=C/C1=C(C)CCCC1(C)C
not listed: [9]
inactive: all other assays above

Cc1cccc2ccccc12
inactive: all assays above

NC(=O)c1ccc([N+](=O)[O-])cc1Cl
not listed: [9]
inactive: all other assays above

CO[C@H]1C=CO[C@@]2(C)Oc3c(C)c(O)c4c(O)c(c(/C=N/N5CCN(C)CC5)c(O)c4c3C2=O)NC(=O)/C(C)=C\C=C[C@H](C)[C@H](O)[C@@H](C)[C@@H](O)[C@@H](C)[C@H](OC(C)=O)[C@@H]1C
active: [2] 27.4 µM and 31 µM and 23.7 µM
inactive: all other assays above

COc1cc(O)c(C(=O)c2ccccc2)cc1S(=O)(=O)O
inactive: all assays above

O=c1cc[nH]c(=O)[nH]1
inactive: all assays above

COc1ccc(O)cc1
inactive: all assays above

CC(=O)c1ccc(S(=O)(=O)NC(=O)NC2CCCCC2)cc1
inactive: all assays above

CC1(C)O[C@@H]2[C@@H](CO[C@@]3(COS(N)(=O)=O)OC(C)(C)O[C@@H]23)O1
not listed: [9]
inactive: all other assays above

COC(=O)C1CCC(C(=O)OC)CC1 (configuration not stated)
not listed: [9]
inactive: all other assays above

CCCCCCCCOc1ccc(C(=O)c2ccccc2)c(O)c1
not listed: [9]
inactive: all other assays above
